Laboratory results published in PubChem BioAssay AID489028 (Sanford-Burnham Center for Chemical Genomics, 2010).
The whole screen tested about 10,000 compounds, of which about 5,600 (56%) were called active. Cut-off read from the data, not from the text of the source: active = inhibition above about 40%; inactive = the rest. The set was probably picked from earlier hits. A selection follows.

Biological target: Protein Mdm4 (Homo sapiens) + E3 ubiquitin-protein ligase Mdm2 (Homo sapiens) (UniProt O15151+Q00987)
Sequence (O15151 whole entry, looked up): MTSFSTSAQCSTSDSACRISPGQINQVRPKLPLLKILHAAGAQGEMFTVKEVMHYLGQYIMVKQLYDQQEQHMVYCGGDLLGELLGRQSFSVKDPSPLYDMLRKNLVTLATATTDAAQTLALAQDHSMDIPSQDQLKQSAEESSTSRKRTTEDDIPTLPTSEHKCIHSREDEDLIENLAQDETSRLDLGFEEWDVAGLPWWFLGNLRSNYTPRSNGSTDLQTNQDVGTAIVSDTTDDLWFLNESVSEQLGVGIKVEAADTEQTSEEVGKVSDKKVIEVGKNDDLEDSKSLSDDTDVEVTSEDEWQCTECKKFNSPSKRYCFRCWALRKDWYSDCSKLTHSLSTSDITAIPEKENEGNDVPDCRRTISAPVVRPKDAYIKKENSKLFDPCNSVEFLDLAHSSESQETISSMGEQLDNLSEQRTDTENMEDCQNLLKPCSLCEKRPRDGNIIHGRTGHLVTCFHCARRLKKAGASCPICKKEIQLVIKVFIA
Sequence (Q00987 whole entry, looked up): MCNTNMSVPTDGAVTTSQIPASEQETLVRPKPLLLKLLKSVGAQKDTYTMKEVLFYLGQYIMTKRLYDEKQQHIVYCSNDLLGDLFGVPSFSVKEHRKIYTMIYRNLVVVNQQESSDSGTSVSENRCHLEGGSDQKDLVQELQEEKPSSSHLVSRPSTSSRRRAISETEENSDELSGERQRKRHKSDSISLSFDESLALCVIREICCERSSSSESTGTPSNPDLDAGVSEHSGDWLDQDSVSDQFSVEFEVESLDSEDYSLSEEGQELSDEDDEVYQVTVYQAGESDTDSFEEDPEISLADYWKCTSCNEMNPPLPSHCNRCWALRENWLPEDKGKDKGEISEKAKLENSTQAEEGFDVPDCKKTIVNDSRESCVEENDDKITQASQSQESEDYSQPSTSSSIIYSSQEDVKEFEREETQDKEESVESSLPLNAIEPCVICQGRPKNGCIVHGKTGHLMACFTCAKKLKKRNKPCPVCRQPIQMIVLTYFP
Test: Mdm2-MdmX complex disruptors, retested hits, confirmation, luminescence, single concentration (AID 489028)
Settings: Mdm2-MdmX binding, luminescent assay; at 8 µM; hits give high values

Row | SMILES | inhibition
1 | COc1ccc(Nc2oc(-c3ccccc3Cl)nc2C#N)cc1 | 42.7% (active)
2 | Cc1ccc(CS(=O)(=O)c2ncc(Cl)c(C(=O)Nc3nnc(C)s3)n2)cc1 | 96.5% (active)
3 | Cc1ccc(OCCOCCOc2ccc(Br)cc2/C=N\NC(=O)c2ccncc2)cc1 | 68% (active)
4 | COc1cccc(CNCCc2c[nH]c3ccccc23)c1OCc1ccccc1F | 45.4% (active)
5 | COCCCNc1nc2c(-c3cccc(C)c3)nnn2c2ccc(Cl)cc12 | 67% (active)
6 | CN(NC(=O)c1ccccc1)c1nc2ccccc2nc1C(F)(F)F | 51.9% (active)
7 | COc1cc(C(=O)NCc2nnc(SCC(=O)Nc3nc4ccc(C)cc4s3)o2)cc(OC)c1OC | -0.1% (inactive)
8 | CCCC[C@@H]1CN=C(N)N1CCc1cc(C(F)(F)F)cc(C(F)(F)F)c1 | 32.2% (inactive)
9 | CCOC(=O)C1=C(NC(=S)NC(=O)c2ccccc2)c2ccccc2CC1(C)C | 28.8% (inactive)
10 | CC(C)=CCCC1(C)C=Cc2c(ccc3c2[nH]c2cc(O)c(C)cc23)O1 (stereo not given) | 20.9% (inactive)
11 | CC(C)Cc1nc(Nc2ccc(S(=O)(=O)N3CCCC3)cc2)c2nnn(Cc3ccccc3)c2n1 | 36.1% (inactive)
12 | C=CCn1c(C)cc(C(=O)CN2C(=O)c3ccccc3C2=O)c1C | 68% (active)
13 | Cc1ccc2nc(-c3ccncc3)cc(C(=O)Nc3ccc4c(c3)OCCO4)c2c1 | 57% (active)
14 | CCN(CC)CCC(c1cc(OC)c(OC)c(OC)c1)c1c(OC)cc(OC)c2c(-c3ccccc3)cc(=O)oc12 (stereo not given) | 27.6% (inactive)
15 | CCCC(O)(CCC)C(=O)NN(C(=O)CCl)c1cccc(C)c1 | 58.3% (active)
16 | COc1ccc(-c2cn[nH]c2-c2ccc(OC)cc2)cc1 | 63% (active)
17 | C=CCN(CC=C)S(=O)(=O)c1ccc(C(=O)Nc2nc3c(s2)CCc2ccccc2-3)cc1 | 24.2% (inactive)
18 | CC[C@H]1CN2CCc3cc(OC)c(OC)cc3[C@@H]2C[C@@H]1C[C@H]1NCCc2cc(OC)c(OC)cc21 | 99.8% (active)
19 | CCn1cc(CN2CCC(C(=O)Nc3cccc(-c4cccc(Cl)c4)c3)CC2)cn1 | 31.9% (inactive)
20 | O=C(NC(=O)c1ccccc1N1CCCCC1)Nc1ccc(Br)cc1 | 54.9% (active)
21 | Cc1c(C(=O)N/N=C/c2ccccc2)[nH]c2c([N+](=O)[O-])cccc12 | 62.2% (active)
22 | CCOC(=O)c1c(-c2ccc(C)cc2C)csc1NC(=O)CSc1nnnn1C | 51% (active)

Row | SMILES | inhibition
23 | OC(CNCC1CCCO1)Cn1c2ccc(Br)cc2c2cc(Br)ccc21 (stereo not given) | 38% (inactive)
24 | Cc1cc(C(=O)COC(=O)CNC(=O)c2ccc(F)cc2)c(C)n1Cc1ccco1 | 72.7% (active)
25 | COc1ccc(CC(=O)N/N=C(\C)c2ccccn2)cc1 | 14.6% (inactive)
26 | CCCc1ccc(OCC(=O)NNC(=S)NC(=O)c2ccco2)cc1 | 23.9% (inactive)
27 | CC(=NCC1CCCO1)c1c(O)[nH]c(=O)[nH]c1=O (stereo not given) | 7.4% (inactive)
28 | O=C(Nc1nc2ccc([N+](=O)[O-])cc2s1)c1ccc(S(=O)(=O)N2CCCc3ccccc32)cc1 | 88.2% (active)
29 | COc1cccc2sc(NNC(=O)c3nc4ccccc4s3)nc12 | 45.7% (active)
30 | O=[N+]([O-])/C=C/c1ccc2c(ccn2Cc2ccccc2)c1 | 52.9% (active)
31 | O=C(c1[nH]ncc1-c1ccc(Cl)cc1)C1CO1 (stereo not given) | 45.3% (active)
32 | COc1ccc(N=Cc2c(O)[nH]c3ccccc23)cc1OC | 47% (active)
33 | CC(=O)Nc1ccc(S(=O)(=O)Nc2ccc(N3CCCCC3)cc2)cc1 | 3.05% (inactive)
34 | CC1=C/C(=N\OS(=O)(=O)c2ccccc2)C=CC1=O | 45.8% (active)
35 | CCCOc1ccccc1C1CC(=O)Nc2cc3c(cc21)OCO3 (stereo not given) | 61.9% (active)
36 | CN(C)CC(O)COc1ccc(C(C)(C)c2ccc(OCC(O)CN(C)C)cc2)cc1 (stereo not given) | 89.7% (active)
37 | CCN1CCN(c2ccc(S(=O)(=O)N3CCCCC3)cc2NC(=O)Cc2c(Cl)cccc2Cl)CC1 | 30.6% (inactive)
38 | CSc1nc(N(C)NC(=O)c2cccc(C)c2)c2ccccc2n1 | 57.7% (active)
39 | O=C(Nc1ccc(Cl)cc1)Nc1nnc(/C=C/c2ccccc2)s1 | 81.4% (active)
40 | O=C(Nc1cccc(C(F)(F)F)c1)c1ccc(N2CCNCC2)c([N+](=O)[O-])c1 | 8.6% (inactive)
41 | CCc1ccc(-c2cc3c(=O)n(CC(=O)NCCCN4CCN(Cc5ccccc5)CC4)nc(C)n3n2)cc1 | 55.5% (active)
42 | N/C(=N\OC(=O)c1ccc2c(c1)OCO2)c1ccc(Br)cc1 | 40.2% (active)
43 | Cc1nc(N=C(N)N)nc2c(C)cccc12 | 53.1% (active)
44 | COc1ccc(-c2n[nH]c(C)c2-c2ccc(OC)c(OC)c2)c(O)c1 | 50.9% (active)

Row | SMILES | inhibition
45 | COc1ccc(OC)c(Nc2nc(-c3ccc(O)c(O)c3)cs2)c1 | 38.4% (inactive)
46 | O=C(COC(=O)/C=C/c1cn(-c2ccccc2)nc1-c1cccnc1)Nc1ccc(Cl)cc1Cl | 18.3% (inactive)
47 | O=C(N/N=C/c1sc(N2CCCCC2)nc1-c1cccs1)c1cccnc1 | 25.3% (inactive)
48 | CC(C)c1ccccc1OCC(O)CN(CC(O)COc1cccc2ccccc12)C(C)C (stereo not given) | 29.8% (inactive)
49 | COc1ccccc1-n1nnnc1S(=O)(=O)Cc1ccc(Cl)cc1 | 74.9% (active)
50 | Cc1ccc2nc(-c3ccc(Br)cc3)cn2c1 | 53.3% (active)
51 | Oc1cccc(/C=N/Nc2ccc(Cl)nn2)c1O | 61.2% (active)
52 | CCOc1cc(N2CCOCC2)c(OCC)cc1NC(=O)COc1cccc2cccnc12 | 80.8% (active)
53 | O=C(/C=C/Sc1ncn[nH]1)c1ccc(Cl)cc1 | 80.4% (active)
54 | C=C(C)COc1ccc(-c2n[nH]c(C)c2-c2ccccc2OC)c(O)c1 | 18.3% (inactive)
55 | O=C(Cc1ccc(Cl)c(Cl)c1)Nc1ccc(SC(F)F)cc1 | -2.4% (inactive)
56 | O=C(/C(=C/c1cccc(Cl)c1)c1nc2ccccc2[nH]1)c1ccccc1 | 43.5% (active)
57 | CCOC(=O)CC1C(=O)NCCN1c1nc2c(C)cccn2c(=O)c1/C=C1\SC(=S)N(C(C)CC)C1=O (stereo not given) | 61.7% (active)
58 | O=C(CSc1nc2ccccc2c(=O)[nH]1)Nc1nc(-c2ccc(Br)cc2)cs1 | 47.8% (active)
59 | N/C(=N\OC(=O)N1c2ccccc2Sc2ccccc21)c1ccc(Br)cc1 | -3.5% (inactive)
60 | COc1ccc(C(=O)/C=C/Nc2ccccn2)cc1 | 25.4% (inactive)
61 | CN(Cc1ccccc1)CC(O)COc1ccc(CNCc2cc3ccccc3s2)cc1 (stereo not given) | 32.6% (inactive)
62 | CC(Nc1nc(N2CCCC2)nc2ccccc12)c1ccccc1 (stereo not given) | 40.5% (active)
63 | C/C(=N\N=C(N)N)c1ccc(Cl)cc1 | 23% (inactive)
64 | c1ccc2c(c1)C(=NC1CCCCC1)NC2=NC1CCCCC1 | 53.5% (active)
65 | CC12CCC(C(=O)N(NC(=O)c3ccccc3O)C1=O)C2(C)C (stereo not given) | 11.2% (inactive)
66 | Cc1cccc2sc(N(CCCN(C)C)C(=O)CCS(=O)(=O)c3ccccc3)nc12 | 52% (active)

Row | SMILES | inhibition
67 | COc1ccc(-c2nc(-c3ccccc3)no2)c(OC)c1 | 50.4% (active)
68 | Cc1ccc(C)c(N2CCN(C(=O)CCCCCn3c(=S)[nH]c4ccc(N5CCOCC5)cc4c3=O)CC2)c1 | 43.1% (active)
69 | CCOC(=O)c1c(-c2ccc(C)cc2)csc1/N=C(\C)C1=C(O)c2ccccc2C1=O | 28.7% (inactive)
70 | CCN(CC)CCC(c1ccc2c(c1)OCO2)c1c(OC)cc(OC)c2c(-c3ccccc3)cc(=O)oc12 (stereo not given) | 29.8% (inactive)
71 | Cc1ccc(-c2nnc(-c3ccc(NC(=O)c4cccs4)cc3)o2)cc1 | 20.9% (inactive)
72 | CCCCC(O)(CCCC)C(=O)NN(C(=O)CCl)c1ccccc1 | 57.1% (active)
73 | COc1ccc2[nH]c(=O)c(CN(Cc3cccnc3)S(=O)(=O)c3ccccc3F)cc2c1 | 57.4% (active)
74 | Cc1cccc(NC(=O)Nc2cccc(Oc3c(F)c(F)c(F)c(F)c3F)c2)c1 | 73% (active)
75 | CCN(CCCNC(=O)CSc1cc(=O)n(C)c2cc(Cl)ccc12)Cc1ccccc1 | 19.6% (inactive)
76 | C[C@@H](NC(=O)OC(C)(C)C)c1nnc(S(=O)(=O)Cc2ccccc2)o1 | 54% (active)
77 | COc1cc(NC(=O)c2ccccc2NS(=O)(=O)c2ccc(Cl)s2)cc(OC)c1 | 76.4% (active)
78 | N#CCC(=O)N/N=C/c1cn(Cc2ccc3ccccc3c2)c2ccccc12 | 23.6% (inactive)
79 | CSc1nc(N)c(C#N)c(-c2ccccc2Cl)c1C#N | 22.9% (inactive)
80 | CC[C@]1(C(=O)OC)[C@H]2C(=O)N(Cc3ccccc3)C(=O)[C@H]2[C@H]2CN=C(SCc3ccccc3)N21 | 70% (active)
81 | COc1ccc2sc(-c3ccccc3OC)c(-c3ccc(OCCN4CCCC4)cc3)c2c1 | 5.35% (inactive)
82 | Cc1cccc(-n2c(C)cc(/C=N\NC(=O)c3cccs3)c2C)c1 | 40.1% (active)
83 | Oc1ccccc1C1=NN(c2ccccc2)C(c2ccccc2)C1 (stereo not given) | 8.55% (inactive)
84 | Cc1c(CN2CCC(CO)(CCOc3ccccc3)CC2)[nH]c2ccc(Cl)cc12 | 75.5% (active)
85 | CC(NC(=O)c1ccc(N2CCNCC2)c([N+](=O)[O-])c1)C12CC3CC(CC(C3)C1)C2 (stereo not given) | 73% (active)
